Results reported in PubChem BioAssay AID2174 (The Scripps Research Institute Molecular Screening Center, 2009).
The whole screen tested about 320,000 compounds, of which about 500 (0.16%) were called active. The entries come from a sample that favours actives as a whole. A number with no mark means an inactive call.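 Rule for the calls: active = inhibition above the mean of all tested compounds plus 3 SD, set per campaign (cut at about 14% in these data); inactive = the rest.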

Each compound was assayed against Acyl-protein thioesterase 1 (Homo sapiens) (UniProt O75608) (assay: LYPLA1 inhibitors, primary screen, counter-screen for PME1 inhibitor project, biochemical, fluorescence polarization, FP-Rh probe ABPP (AID 2174;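 note: inhibitors block serine hydrolase probe labeling of LYPLA1 so polarization falls; 0% = enzyme with DMSO and 100% = wells lacking LYPLA1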)). Details: recombinant LYPLA1, FP-Rh probe fluorescence polarization; at 5.9 µM; active compounds read high.
Chain of Acyl-protein thioesterase 1 (Homo sapiens) (O75608 whole entry, looked up): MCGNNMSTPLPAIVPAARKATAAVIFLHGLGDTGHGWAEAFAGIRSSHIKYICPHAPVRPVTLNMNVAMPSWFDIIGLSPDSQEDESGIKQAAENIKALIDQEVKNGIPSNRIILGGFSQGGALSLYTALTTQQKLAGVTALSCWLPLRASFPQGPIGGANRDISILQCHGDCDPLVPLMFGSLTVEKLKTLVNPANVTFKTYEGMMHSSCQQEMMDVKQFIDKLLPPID
In the case of `C/C(Cn1nnc2ccccc21)=N\OC(=O)c1cc(F)c(F)cc1Cl`, the inhibition is reported as -3.21%.
In the case of `COc1ccc(N2CC(C(=O)NCCN3C(=O)S/C(=C\c4cccnc4)C3=O)CC2=O)c(OC)c1` (stereo not given), the inhibition is reported as 67.3% (active).
`O=C(COc1ccc(Cl)cc1)N1CCN(S(=O)(=O)c2ccc(Cl)cc2)CC1` showed an inhibition of -0.66%.
In the case of `CCCCn1c(N)c(N(CCC(C)C)C(=O)c2ccc([N+](=O)[O-])o2)c(=O)[nH]c1=O`, the inhibition is reported as -7.18%.
`Cn1ccc(=NC=C(C#N)C#N)c2ccccc21` was tested, and the inhibition was -3.88%.
Work on `O=C(O)c1ccccc1-c1ccccc1C(=O)NCCc1ccccc1` yielded an inhibition of -3.92%.
For `COC(=O)c1sc(=S)n(-c2ccc(Cl)cc2)c1C`, the inhibition was 0.52%.
Compound `CC(CC(=O)C1C(C)C=CCC1(C)C)NNC(N)=O` (stereo not given) has an inhibition of 0.24%.
In the case of `O=c1c(-c2cccc(Cl)c2)c[nH]n1-c1ccccc1`, the inhibition is reported as -3.25%.
Work on `CCOC(=O)c1c(/N=C/c2cc(C)ccc2O)sc2c1CCC2` yielded an inhibition of -3.88%.
Work on `CCOC(=O)C1(CC2CCCCO2)CCN(Cc2nc(-c3cccs3)oc2C)CC1` (stereo not given) yielded an inhibition of -3.08%.
Compound `C=C(C)CSc1nc(N)c2c3c(sc2n1)CCC3` has an inhibition of -2.73%.
Work on `O=C(O)c1ccccc1NC(=S)NC(NC(=O)c1ccccc1[N+](=O)[O-])C(Cl)(Cl)Cl` (stereo not given) yielded an inhibition of 2.28%.
For `O=C(COc1ccc(Cl)cc1)N1CCN(c2cccc(C(F)(F)F)c2)CC1`, the inhibition was 20.5% (active).
Compound `COc1ccccc1-n1c(=S)[nH]c2c(sc(=S)n2-c2ccc(C)cc2C)c1=O` has an inhibition of 2.01%.
For `Cc1ccc(S(=O)(=O)N2CCC(C(=O)N[C@@H](C)C(=O)NCc3ccco3)CC2)cc1`, the inhibition was 48% (active).
Work on `O=C(NCc1ccccc1Cl)C1CCN(c2ncnc3c2nc2n3CCCCC2)CC1` yielded an inhibition of 3.58%.
`Cc1sc2ncn(CC(=O)NCCCC(=O)NCc3ccc(F)cc3)c(=O)c2c1C` gave an inhibition of 3.83%.
Compound `COc1cc(OC)cc(C(=O)NNC(=O)CNC(=O)c2ccc(Br)o2)c1` has an inhibition of -3.43%.
In the case of `Cc1ccc(Oc2ccc3c(c2)C(=O)N(c2cccc4cccnc24)C3=O)cc1`, the inhibition is reported as -5.81%.
